Hits are enriched below; roughly 4.7% of the tested compounds scored in any of these assays.
D1 ag = Allosteric Agonists of the Human D1 Dopamine Receptor: qHTS; HEK293 T-REx D1 cells, calcium flux, agonist mode; actives 1% (n = 360,000); D(1A) dopamine receptor (Homo sapiens), P21728; AID 504660, 2011; activation, % at 2 µM; also: 0% is about no effect
Target sequence (P21728 whole entry, looked up): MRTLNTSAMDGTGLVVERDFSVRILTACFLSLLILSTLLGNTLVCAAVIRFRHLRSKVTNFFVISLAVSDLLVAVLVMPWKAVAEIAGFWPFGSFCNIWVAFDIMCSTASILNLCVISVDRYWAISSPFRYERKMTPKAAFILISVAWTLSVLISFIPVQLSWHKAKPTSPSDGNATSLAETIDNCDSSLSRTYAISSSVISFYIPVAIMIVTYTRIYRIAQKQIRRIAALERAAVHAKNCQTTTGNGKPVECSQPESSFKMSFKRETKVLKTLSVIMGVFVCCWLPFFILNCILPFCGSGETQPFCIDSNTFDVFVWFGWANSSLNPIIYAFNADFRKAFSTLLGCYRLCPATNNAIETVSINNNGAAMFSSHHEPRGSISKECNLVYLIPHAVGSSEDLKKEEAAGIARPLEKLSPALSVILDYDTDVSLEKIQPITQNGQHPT
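Agonism was scored from calcium flux recorded over 180 s (1 read/s) after pintool compound addition, following a 10-cycle baseline. Cells were inducible force-coupled HEK293 TREx D1, plated overnight at 30 C and loaded with no-wash calcium dye.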
TRHR ag = qHTS for Small Molecule Agonists and Allosteric Enhancers of Human TRH Receptor: Primary Screen for Agonists; actives 0.18% (n = 360,000); AID 493084, 2011; Thyrotropin-releasing hormone receptor (Homo sapiens), P34981; activation, % at 2 µM; TRHR cells, calcium flux fluo-8, FDSS agonist mode; also: 0% is about no effect
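TRHR-expressing cells, plated overnight in medium with 10% serum, were loaded with fluo-8 calcium dye at room temperature. After a 10 s baseline, library compound was pin-added and calcium release was recorded kinetically (ex 480/em 530) as agonist response.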
D1 antag = Antagonist of Human D 1 Dopamine Receptor: qHTS. actives 3.2% (n = 360,000). D(1A) dopamine receptor (Homo sapiens), P21728. activity change, negative = inhibition, % at 10 µM. HEK293 TREx D1 cells, calcium flux, dopamine EC80; hits give low values. AID 504652, 2011; in the data active = activity change below about -30%; also: % is scaled to controls: 0 for no effect and ±100 for the full control effect
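Using tetracycline-induced force-coupled D1 Hek293 cells and a calcium dye, signals were followed for 180 s after compound, then for 180 s after EC80 dopamine, to detect inhibitors.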
TRHR enhancer = qHTS for Small Molecule Agonists and Allosteric Enhancers of Human TRH Receptor: Primary Screen for Enhancers; Thyrotropin-releasing hormone receptor (Homo sapiens), P34981; TRHR cells, fluo-8 calcium fluorescence, EC20 TRH enhancement; actives 0.66% (n = 360,000); enhancement, % at 2 µM; AID 493056, 2011; in the data active = enhancement above about 30%; also: 0% is about no effect
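TRHR-expressing cells loaded with fluo-8 calcium dye were read kinetically (ex 480/em 530) during compound addition, then stimulated with an EC20 of TRH (10 nM final). Enhancement of the Gq-mediated intracellular calcium response was scored.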
D1 PAM = Potentiators of Human D1 Dopamine Receptor: qHTS. D(1A) dopamine receptor (Homo sapiens), P21728. HEK293 TREx D1 cells, calcium flux, dopamine EC20 potentiation. potentiation, % at 10 µM. actives 0.036% (n = 360,000). AID 504651, 2011; in the data active = potentiation above about 30%; also: 0% is about no effect
Active calls of the source: *; x = no result shown; ! = not active in a repeat. Rule as the data show it, unless noted: active = activation above about 30%; inactive = the rest.

SMILES	D1 ag	TRHR ag	D1 antag	TRHR enhancer	D1 PAM
CCNC(=O)C1CCCN1C(=O)C(CCCN=C(N)N)NC(=O)C(CC(C)C)NC(=O)C(Cc1cn(Cc2ccccc2)cn1)NC(=O)C(Cc1ccc(O)cc1)NC(=O)C(CO)NC(=O)C(Cc1c[nH]c2ccccc12)NC(=O)C(Cc1cnc[nH]1)NC(=O)C1CCC(=O)N1 (stereo unspecified)	2	0	1	-7	1
CCc1cc(=O)oc2c(C)c(OCC(=O)NCCCN3CCCC3=O)ccc12	5	0	9	0	1
O=S(=O)(NCCCCNS(=O)(=O)c1c(F)cccc1F)c1ccc2c(c1)OCCO2	1	0	-41*!	2	0
O=C(NCCc1ccc(Cl)cc1)C1COc2ccccc2O1 (stereo unspecified)	0	0	9	0	0
CCCCCCCCCCOC(=O)Cn1c(COc2ccc(OC)cc2)[n+](C)c2ccccc21	139*	4	-18	3	-4
Cc1cccc(NC(=O)c2oc3ccccc3c2NC(=O)c2cc(=O)c3ccccc3o2)c1	3	0	-8	7	-1
CCOc1ccc(N2C(=O)C3=C(C(c4ccc(Cl)cc4)=NCCN3)C2c2cccnc2)cc1 (stereo unspecified)	1	0	-47*	4	-4
O=C1C(Cl)=C(NCCCO)C(=O)c2ccccc21	2	0	0	28	-5
CCOc1ccccc1NC(=O)CSc1nc2c(oc3ccccc32)c(=O)n1C(C)C	2	0	14	-5	-5
CN1CCN(c2ccc(NC(=S)NC(=O)c3cccc4ccccc34)cc2)CC1	14	2	-23	9	-15
COc1cccc(N=Nc2c(N)[nH]n3c(=O)cc(-c4ccccc4)nc23)c1	2	0	-40*	7	-5
O=C(NC1CCN(C(=S)NCCc2ccccc2)CC1)C1CCCCC1	7	-1	-34*	-4	-10
CS(=O)(=O)N1CCC(C(=O)NCc2ccc3c(c2)OCO3)CC1	1	1	-35*	-1	1
Cc1c(Cl)cccc1Nc1sc(C(=O)c2ccccc2)c(N)c1S(=O)(=O)c1ccccc1	12	2	9	0	-1
CCS(=O)(=O)N1CC(=O)N(c2cc(C)ccc2C)C(C)(C(=O)NC2CCCCC2)C1 (stereo unspecified)	1	0	-2	-1	1
O=C(c1nc(-c2ccc(Cl)cc2)n2c1CCCCC2)N1CCN(c2ccc(F)cc2)CC1	1	0	14	23	3
O=C(Nc1ccc(C(F)(F)F)cc1)N1CCN(c2ccnc3cc(Cl)ccc23)CC1	13	0	-37*	-3	-14
CCCCCn1nc(C(=O)N(CCOC)c2c(N)n(CCCC)c(=O)[nH]c2=O)c2ccccc2c1=O	-2	0	-3	-6	-5
COc1cc(NC(=O)c2cccc(Br)c2)nc(OC)n1	4	-3	2	34*	-4
O=[N+]([O-])c1ccc(N/N=C2/CCCCC2c2ccccn2)cc1 (stereo unspecified)	2	0	-59*	-1	9
Cc1ccc(N/C(N)=N/c2nc3c(c(=O)[nH]2)CCCC3)c(C)c1	1	0	4	1	-8
COc1cccc(CN2CC(C(=O)NCCSc3nnnn3C)CCC2=O)c1 (stereo unspecified)	2	1	-37*	2	-4
Cc1ccc(-c2ccc(=O)n(CC(=O)NCCc3ccccc3)n2)cc1	-3	-1	29	5	-1
CCOC(=O)Cn1c(=O)n(CC2CCCO2)c2nc(-c3ccccc3)nc(C(N)=O)c21 (stereo unspecified)	2	0	13	6	2
COC(=O)c1ccccc1NC(=O)CN1CCC(n2nnc3cc(F)ccc32)CC1	0	0	-14	0	-2
SMILES	D1 ag	TRHR ag	D1 antag	TRHR enhancer	D1 PAM
Cc1ccc(C)c(OCCCNC2CCCC2)c1C	42*	-1	-35*	-1	-4
CSc1cccc(NC(=O)c2cc(S(=O)(=O)N3CCc4ccccc43)cn2C)c1	9	0	-56*	-5	0
O=C(CN1C(=O)CC(c2ccco2)Sc2ccccc21)Nc1ccc(OC(F)(F)F)cc1 (stereo unspecified)	4	1	-19	17	1
CN1C(=O)C2(OCC(CO)([N+](=O)[O-])CO2)c2ccccc21 (stereo unspecified)	1	0	-6	2	-4
COc1ccc2oc(C(=O)OCC(=O)Nc3ccc(OC)c(S(N)(=O)=O)c3)c(C)c2c1	3	0	6	12	-8
CCOC(=O)CSC1=NC(=O)/C(=C/c2ccc(OC)cc2)S1	6	1	-37*	0	-8
CCOc1ccc(NC(=O)c2nn(C)c3c2COc2ccccc2-3)cc1	4	0	-19	-4	-1
COc1cc(C(C)=O)ccc1OCC(O)CN1CCN(S(=O)(=O)c2ccccc2)CC1 (stereo unspecified)	0	0	-31*	-5	0
S=C(Nc1cccc(Cl)c1)NC1CCCCC1	22	3	-34*	-9	-2
CC1(C)CC(O)C(C)(C)N1O (stereo unspecified)	37*	0	168	-5	0
O=C(O)CCC(=O)N1CCN(c2ncccn2)CC1	3	0	-32*	-6	2
C#CCOCCOCCOCCNc1nc(N2CCN(C(=O)[C@H]([C@@H](C)CC)n3cc([C@@H](N)CC(C)C)nn3)CC2)nc(N2CCN(C(=O)[C@H](CCCCN)n3cc([C@@H](N)CC(C)C)nn3)CC2)n1	-3	0	1	38*	-4
COc1cc(C)c(C(=O)Oc2cc(C)c(C(=O)O)c(O)c2C)c(OC)c1C	-2	0	-66*	4	-5
CCCOC(=O)c1ccc(NC(=O)c2cc(=O)[nH]c3ccccc23)cc1	5	1	-33*	5	-2
CC(=O)N1c2ccccc2C2(C)C(C1(C)C)C2(Cl)Cl (stereo unspecified)	207*	1	5	28	21
CCc1ccccc1NC(=O)Cn1nnc(C(=O)OC)c1C(=O)OC	1	1	-29	-5	7
CCN(CC)CCSc1nc2ccccc2n1Cc1ccccc1	11	0	-39*	-1	-17
CCN(CC)CCCNC(=O)CSc1nc(-c2ccc(F)cc2)cc(C(F)(F)F)n1	15	0	-41*	15	-4
C/C=C(\C)CN1CCN(c2ccccc2)CC1	3	0	-24	-2	-2
CNc1snc(C)c1C(=O)OCC(=O)N(C)c1ccccc1	4	1	18	6	6
Cc1c(NC(=O)C(C)Sc2ncnc3ccccc23)c(=O)n(-c2ccccc2)n1C (stereo unspecified)	3	0	-4	-3	4
Cc1cc(OCCOCCNCc2ccccc2)ccc1C(C)C	63*	1	-7	-2	-3
CC(C)OC(=O)CSc1nnc(-c2cnccn2)n1C	1	0	-35*	3	-2
O=C1/C(=C/c2ccc([N+](=O)[O-])cc2)Oc2cc(O)ccc21	16	8	-7	-3	-4
